Screens as filed in PubChem BioAssay.
Hits are enriched below; roughly 9% of the tested compounds scored in any of these assays.
HPGD block = blocks human HPGD enzyme activity; P15428; purified HPGD, NADH fluorescence kinetic, PGE2 substrate; Potency, µM, inactives show at the highest dose activity change, negative = inhibition, actives largely listed as inhibitors; 150,000 tested, 4.3% active; AID 894; also: potency is read from the fitted curve at half-maximal effect
Target sequence (P15428 whole entry, looked up): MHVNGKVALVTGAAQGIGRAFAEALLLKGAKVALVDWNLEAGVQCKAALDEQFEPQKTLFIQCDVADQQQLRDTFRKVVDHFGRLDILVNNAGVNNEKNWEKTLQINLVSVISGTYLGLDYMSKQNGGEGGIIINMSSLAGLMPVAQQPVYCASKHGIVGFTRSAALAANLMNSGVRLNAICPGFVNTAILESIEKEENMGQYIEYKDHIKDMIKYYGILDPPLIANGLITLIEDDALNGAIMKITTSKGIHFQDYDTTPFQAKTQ
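20 nM HPGD preincubated 15 min at room temperature with compound in 50 mM Tris-HCl pH 8, 0.01% Tween 20. Started with 1 mM NAD+ and 30 uM prostaglandin E2; NADH fluorescence (360/450 nm) read 5 times over 30-s intervals, last minus first.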
IMPase inh = IMPase inhibition in cells. CHO-M1 cells, IP1 accumulation, HTRF TR-FRET ratio. inhibition (IP1 accumulation), % at 46.1 µM. 120,000 tested, under 10 active; active = well fitted curve in the direction sought with a large enough effect in the signal ratio, not every such curve was filed as active; inconclusive = small, poorly fitted or top-dose-only effect, or a change in a side signal; inactive = no such curve, though single readings can be large or run the other way; the % refers to the signal ratio;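 also: cells stimulated with carbachol in lithium chloride buffer; plate controls were DMSO basal wells for no effect and reference inhibitor wells for full effect; higher means more IMPase inhibition seen as more IP1 and lower FRET ratio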
Target sequence (P97697 whole entry, looked up): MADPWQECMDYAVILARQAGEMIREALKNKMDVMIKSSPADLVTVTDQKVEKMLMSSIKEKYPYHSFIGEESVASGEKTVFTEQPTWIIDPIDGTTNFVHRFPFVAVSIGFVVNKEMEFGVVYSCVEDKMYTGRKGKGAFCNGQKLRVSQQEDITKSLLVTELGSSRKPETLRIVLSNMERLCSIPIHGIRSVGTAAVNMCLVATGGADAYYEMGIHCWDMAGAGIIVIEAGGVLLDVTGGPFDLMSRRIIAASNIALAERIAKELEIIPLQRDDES
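Carbachol-driven Gq signalling in CHO-M1 cells (2000/well) generates IP1. Compounds that block IMPase raise IP1 and so reduce the FRET signal from Eu-anti-IP1 and d2-IP1 after a 10 min room-temperature lysis.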
ALDH1A1 block = ALDH1A1 (human) enzyme inhibition; Purified ALDH1A1, NADH fluorescence, propionaldehyde substrate; Potency, µM (top dose mostly 75.3 µM), for the others: at the top dose activity, negative = inhibition, usual class: inhibitors; 220,000 tested, 7.3% active;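 also: potency is read from the fitted curve at half-maximal effect; plate controls were no enzyme wells and a reference inhibitor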
Numbers without * were called inactive; ? = inconclusive; / = not tested or not shown; ! = not active in a repeat; [ ] = remark or other dose. Unless noted, calls follow the shape of the dose curve; as a rule, active = well fitted inhibition curve with a large enough effect (not every such curve was filed as active); inconclusive = small, poorly fitted or top-dose-only effect, or another doubt; inactive = no such curve, though single readings can be large or run the other way. Unless noted, % is scaled to controls: 0 for no effect and ±100 for the full control effect.

SMILES	HPGD block	IMPase inh	ALDH1A1 block
Cc1ccc(C(=S)N2CCN(Cc3ccccc3)CC2)s1	/	/	14.1µM*
CCCCc1ccc(NC(=O)C(=O)NCCN2CCN(Cc3ccc([N+](=O)[O-])cc3)CC2)cc1	/	/	-1.3%
N#C/C(=C/c1ccc(N2CCCCCC2)o1)c1cccc(F)c1	25.1µM*	16.8	2µM*
N#Cc1ccc(CO/N=C/c2ccccc2)cc1	/	/	-1.4%
Cc1ccc(/C=C(\C#N)C(=O)NCC2CCCO2)o1 (stereo not given)	-16.2%	6.0	-20.2%
COc1ccc(C(CC(=O)NCC(OC)OC)NS(=O)(=O)c2ccc(Cl)cc2)cc1 (stereo not given)	/	/	1.0%
CCOC(=O)c1cc(C)sc1NC(=S)Nc1ccccc1	-12.0%	2.6	?
COc1cc(OC)c(S(=O)(=O)NC(C)C)cc1S(=O)(=O)NC(C)C	/	/	-4.8%
CCOC(=O)CNS(=O)(=O)c1cc(-c2nnc(Nc3cccc(O)c3)c3ccccc23)ccc1C	/	6.4	/
O=[N+]([O-])c1cc(-c2ncccn2)c([N+](=O)[O-])s1	28.2µM*	/	2.24µM*
CC(C)(C)n1nnnc1CN1CCSCC1	-2.2%	-6.8	25.1µM*
COc1ccc(OCC(=O)N/N=C\c2ccco2)cc1	/	/	9.4%
Cc1ccc(S(=O)(=O)NCCc2ccc(S(N)(=O)=O)cc2)cc1	-6.7%	2.7	25.1µM*
C=CCn1c(C)csc1=Nc1ccccc1C	/	/	-11.8%
O=C(CCCSc1nnnn1-c1cccc2ccccc12)c1ccc(F)cc1	-22.0%	5.0	1.41µM*
Cc1ccc(S(=O)(=O)NCCC(=O)O)cc1	-2.2%	-5.6	13.9%
O=C1Nc2ccc(Br)cc2C12NNc1ccccc1O2 (stereo not given)	/	/	8.9%
NNC(=O)c1ccc(COc2ccc3c(c2)CCC3)o1	-0.8%	-4.9	7.94µM*
Cc1n[nH]c(=S)n1/N=C/c1ccc(OCc2ccc(Cl)cc2Cl)cc1	?	/	-12.1%
Cc1cc2oc(=O)cc(CN3CCOCC3)c2cc1C	-0.7%	9.8	1.1%
COc1ccc(-c2nnc3sc(-c4ccco4)nn23)cc1OC	?	9.4	?
O=C(COc1ccc(-n2ccnc2)cc1)Nc1cccc(Cl)c1	/	/	-3.8%
CNC(=O)C1CCN(C(=O)c2ccc(-c3ccccc3)cc2)CC1	-11.7%	-4.1	?
CCCc1cc2c(n1Cc1cc(F)cc(F)c1)C(C)C1CN(C(=O)c3ccccc3)C(C)(C(=O)OC)C21 (stereo not given)	-12.1%	/	-1.7%
Clc1cccc(NCc2nnc(SCc3ccc(Cl)cc3Cl)o2)c1	-14.9%	1.5	-8.9%
SMILES	HPGD block	IMPase inh	ALDH1A1 block
CC(C)c1ccc2oc(-c3ccc(Cl)c(NC(=O)Cc4ccccc4)c3)nc2c1	/	-4.6	/
COc1cc(/C=N/N(C)c2ccccc2)cc(Cl)c1O	-9.9%	9.4	-8.6%
C#CCCCO/N=C1/[C@H]2O[C@@H]2[C@@H](O)[C@H]2[C@H]1CCn1c(=O)n(-c3ccccc3)c(=O)n12	/	/	13.1%[13.5 µM]
CN1CCCC2(CCN(C(=O)c3cnccn3)CC2)C1	-10.0%	/	3.9%
O=C1CC(N2CCN(c3cccc(C(F)(F)F)c3)CC2)C(=O)N1c1ccccc1 (stereo not given)	-1.3%	-10.9	-10.1%
O=C(NCc1ccc(Cl)cc1)c1ccc(Br)o1	35.5µM*	0.7	12.6µM*!
COc1ccccc1Nc1nnc(SCC2CCCCO2)s1 (stereo not given)	/	/	31.6µM*
N#Cc1ccc(/C=N/N=C(N)N)cc1	-9.4%	7.1	6.9%
CCNC(=O)c1sc(=S)n(-c2ccc(C)cc2)c1N	35.5µM*	3.7	12.6µM*
COC(=O)c1cc(-c2ccccc2)sc1NC(=O)CN1C(=O)c2ccccc2C1=O	?	3.8	25.1µM*
Cc1cc(NC(=NC2CC2)c2ccccc2)n(-c2ccccc2)n1	/	/	15.4%
CCSc1nnc(-c2ccncc2)o1	-2.7%	-8.7	-12.3%
COc1ccc(CC(NC(C)=O)C(=O)NC2CCN(C(=O)NCc3ccccc3)CC2)cc1OC (stereo not given)	-6.9%	2.3	1.0%
c1ccc2sc(N3CCOCC3)nc2c1	-8.4%	10.7	15.1%
O=C(COc1ccccc1-c1ccccc1)N/N=C/c1cccnc1	/	/	-1.5%
Cc1ccc(C(C)n2cc(C(=O)NCc3cccnc3)nn2)cc1 (stereo not given)	-4.7%	1.4	11.2µM*
CCn1c(CNc2nc(-c3ccccc3)cs2)nnc1SCC(=O)NCc1ccco1	?	-4.9	28.2µM*
CC(c1ccccc1)C1CC(=O)N(Cc2ccccc2)C1=O (stereo not given)	/	/	-4.0%
CC1(C)CC2CC(C)(CN2C(=O)c2cc(-c3ccccc3O)on2)C1 (stereo not given)	-26.4%	2.0	-10.7%
O=S1(=O)c2ccccc2N=NN1Cc1cc(Cl)cc(Cl)c1	?	1.6	?
CS(=O)(=O)Nc1cccc(-c2cc(Nc3ccccc3)ncn2)c1	/	/	1.1%
C[C@@H]1C(=O)O[C@@H]2C[C@]34[C@H]5C[C@@H](C(C)(C)C)[C@@]36[C@@H](OC(=O)[C@@H]6O)O[C@@]4(C(=O)O5)[C@@]12O	1.3%	1.2[20.6 µM]	2.4%[20.9 µM]
CC(OC(=O)c1ccc(Cl)c(S(=O)(=O)N2CCc3ccccc32)c1)C(=O)Nc1ncc(Cl)cc1Cl (stereo not given)	-14.8%	0.9	25.1µM*
Cc1ccc(S(=O)(=O)NCCCNC(=O)c2ccccc2)cc1	-12.1%	-0.9	12.6µM*
COc1ccc(S(=O)(=O)Nc2cccc(N(C)S(C)(=O)=O)c2)cc1C	-15.9%	-2.1	?
SMILES	HPGD block	IMPase inh	ALDH1A1 block
C(=N\Nc1ncnc2sc3c(c12)CCC3)/c1cccs1	-21.2%	8.7	8.0%
CC(C)CN1C(=O)C(=Nc2cccnc2)c2ccccc21	/	/	1µM*
CCc1ccc(N2C(=O)c3sc4nnc(-c5ccccc5)c(=O)n4c3C2=O)cc1	-16.1%	6.7	?
Nn1c(COc2cccc(Br)c2)nnc1SCC(=O)N1CCc2ccccc2C1	/	4.4	-12.9%
O=C(O)c1ccccc1-c1ccccc1C(=O)c1ccccc1	-9.9%	/	-9.1%[13.5 µM]
O=C(O)C(c1ccccc1)N1CCCC1 (stereo not given)	-11.8%	-6.6	-1.6%
Cc1ccc(S(=O)(=O)NCc2ccc(C(=O)N3CCCC3)cc2)cc1	20µM*	/	?
Cc1ccccc1N1CC(=O)N(c2ccccc2C)CC1=O	-5.2%	2.6	4.8%
Cc1noc(C)c1C(=O)N1CCC[C@@]2(CCN(Cc3ccc(C#N)cc3)C2)C1	-4.7%	/	3.9%
Nc1ccc(F)cc1F	-10.2%	/	?
CC1=NN(c2ccccc2)C(=O)/C1=C\N1CC(C)OC(C)C1 (stereo not given)	-1.9%	-13.6	25.1µM*
CC(=O)Nc1cccc(Oc2ncnc3scc(-c4ccc(C(C)C)cc4)c23)c1	-0.9%	/	?
CC1(C)CCC(NC(=O)[C@@H](N)CCC(=O)O)CC1	-3.6%	/	4.9%
CC(C)OC(=O)/C(C#N)=C/c1ccc(-c2ccc(Cl)c(Cl)c2)o1	/	-12.1	/
CCN1C(=O)/C(=C\c2cn(-c3ccccc3)nc2-c2cccnc2)SC1=S	/	/	0.8%
CC1=C(/C=C/C(C)=C/C=C/C(C)=C/C(=O)O)C(C)(C)CCC1O (stereo not given)	/	/	6.31µM*
CCCn1c(C)nc2c(NCCO)nc(C)nc21	-4.4%	/	0.9%
COC(=O)/C(=C/c1ccco1)NC(=O)c1ccc(Br)o1	/	/	20µM*
CCOC(=O)c1[nH]ncc1CN1CCCC(C(=O)c2ccc(C(C)(C)C)cc2)C1 (stereo not given)	/	/	8.8%
